Reference: PubChem BioAssay AID1159580 (chemical genetic matrix, 2015)
“And” between values parts separate entries of the source, which are not always exact repeats. Identical values can stand only once. Hit rate of the full screen: of about 5,500 compounds, about 2,000 (36%) were called active. Roughly 18% stayed inconclusive and do not appear here. Rule as the data show it: active = normalized growth mostly below about 0.91 (no sharp cut-off); inconclusive = no clear call, values can overlap the other calls; inactive = mostly above about 0.92. Some of the results follow.

Experiment: chemical genetic growth profiling, strain panel (AID 1159580);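 also: tested at 20 µM; growth read once vehicle control cultures reached saturation at 30 °C; 1 = growth at the plate median or of vehicle wells; lower values mean less growth of the strain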
Settings: growth OD

Measured: normalized growth

NCCCC(=O)O
inactive: S. cerevisiae deletion strains, locus YAL013W, strain DEP1, stronger effect = lower value 1 and 0.982 | S. cerevisiae deletion strains, locus YAL040C, strain CLN3, stronger effect = lower value 0.965 | S. cerevisiae deletion strains, locus YBR021W, strain FUR4, stronger effect = lower value 1.01 | S. cerevisiae deletion strains, locus YBR229C, strain ROT2, stronger effect = lower value 1.01 | S. cerevisiae deletion strains, locus YCL029C, strain bik1, stronger effect = lower value 1.04 | S. cerevisiae deletion strains, locus YDL035C, strain GPR1, stronger effect = lower value 1.01 | S. cerevisiae deletion strains, locus YDL074C, strain BRE1, stronger effect = lower value 1.01 | S. cerevisiae deletion strains, locus YDL101C, strain DUN1, stronger effect = lower value 1.01 | S. cerevisiae deletion strains, locus YDL134C, strain PPH21, stronger effect = lower value 1.01 | S. cerevisiae deletion strains, locus YDL185W, strain tfp1, stronger effect = lower value 1.01 | S. cerevisiae deletion strains, locus YDL192W, strain arf1, stronger effect = lower value 1.02 | S. cerevisiae deletion strains, locus YDR101C, strain arx1, stronger effect = lower value 1.03 | S. cerevisiae deletion strains, locus YDR150W, strain NUM1, stronger effect = lower value 1.01 | S. cerevisiae deletion strains, locus YDR162C, strain NBP2, stronger effect = lower value 1 | S. cerevisiae deletion strains, locus YDR318W, strain mcm21, stronger effect = lower value 1.02 | S. cerevisiae deletion strains, locus YDR363W, strain ESC2, stronger effect = lower value 1.02 | S. cerevisiae deletion strains, locus YDR388W, stronger effect = lower value 1.02 | S. cerevisiae deletion strains, locus YDR502C, strain sam2, stronger effect = lower value 1.03 | S. cerevisiae deletion strains, locus YEL061C, strain CIN8, stronger effect = lower value 1 | S. cerevisiae deletion strains, locus YER002W, strain NOP16, stronger effect = lower value 0.993 | S. cerevisiae deletion strains, locus YER110C, stronger effect = lower value 1.04 | S. cerevisiae deletion strains, locus YER155C, strain BEM2, stronger effect = lower value 1.01 | S. cerevisiae deletion strains, locus YER167W, strain BCK2, stronger effect = lower value 1.01 | S. cerevisiae deletion strains, locus YGL078C, strain dbp3, stronger effect = lower value 1.03 | S. cerevisiae deletion strains, locus YGL086W, strain mad1, stronger effect = lower value 1.02 | S. cerevisiae deletion strains, locus YGL248W, strain PDE1, stronger effect = lower value 1.01 | S. cerevisiae deletion strains, locus YGR078C, strain PAC10, stronger effect = lower value 1.01 | S. cerevisiae deletion strains, locus YGR135W, strain pre9, stronger effect = lower value 1.04 | S. cerevisiae deletion strains, locus YGR229C, strain SMI1, stronger effect = lower value 1.03 and 0.998 | S. cerevisiae deletion strains, locus YGR252W, strain gcn5, stronger effect = lower value 1.07 | S. cerevisiae deletion strains, locus YHR030C, strain SLT2, stronger effect = lower value 1.01 | S. cerevisiae deletion strains, locus YHR079C, strain IRE1 (second series), stronger effect = lower value 1.02 | S. cerevisiae deletion strains, locus YHR079C, strain IRE1, stronger effect = lower value 0.994 | S. cerevisiae deletion strains, locus YHR094C, strain hxt1, stronger effect = lower value 1.02 | S. cerevisiae deletion strains, locus YHR129C, strain ARP1, stronger effect = lower value 1 | S. cerevisiae deletion strains, locus YHR200W, strain rpn10, stronger effect = lower value 1.02 | S. cerevisiae deletion strains, locus YIL066C, strain RNR3, stronger effect = lower value 1.01 | S. cerevisiae deletion strains, locus YIL073C, strain SPO22, stronger effect = lower value 1.06 | S. cerevisiae deletion strains, locus YIL125W, strain kgd1, stronger effect = lower value 1.02 | S. cerevisiae deletion strains, locus YIR030C, strain dcg1, stronger effect = lower value 1.04 | S. cerevisiae deletion strains, locus YJL095W, strain BCK1, stronger effect = lower value 1.01 and 0.999 | S. cerevisiae deletion strains, locus YJL134W, strain LCB3, stronger effect = lower value 1.01 | S. cerevisiae deletion strains, locus YJL168C, strain set2, stronger effect = lower value 1.03 | S. cerevisiae deletion strains, locus YJL187C, strain SWE1 (second series), stronger effect = lower value 1.01 | S. cerevisiae deletion strains, locus YJR043C, strain POL32, stronger effect = lower value 1 | S. cerevisiae deletion strains, locus YJR066W, strain TOR1, stronger effect = lower value 0.949 | S. cerevisiae deletion strains, locus YJR075W, strain HOC1, stronger effect = lower value 1.01 | S. cerevisiae deletion strains, locus YKL009W, strain mrt4, stronger effect = lower value 0.999 | S. cerevisiae deletion strains, locus YKL068W, stronger effect = lower value 1.01 | S. cerevisiae deletion strains, locus YKL085W, strain MDH1 (second series), stronger effect = lower value 1 | S. cerevisiae deletion strains, locus YKL085W, strain MDH1, stronger effect = lower value 1 | S. cerevisiae deletion strains, locus YKL190W, strain CNB1, stronger effect = lower value 1 | S. cerevisiae deletion strains, locus YKR001C, strain vps1, stronger effect = lower value 1.03 | S. cerevisiae deletion strains, locus YLR039C, strain RIC1, stronger effect = lower value 0.999 | S. cerevisiae deletion strains, locus YLR058C, strain SHM2, stronger effect = lower value 1.01 | S. cerevisiae deletion strains, locus YLR102C, strain apc9, stronger effect = lower value 1.03 | S. cerevisiae deletion strains, locus YLR113W, strain HOG1, stronger effect = lower value 0.996 | S. cerevisiae deletion strains, locus YLR262C, strain YPT6, stronger effect = lower value 1 | S. cerevisiae deletion strains, locus YLR268W, strain sec22, stronger effect = lower value 1.03 | S. cerevisiae deletion strains, locus YLR330W, strain CHS5, stronger effect = lower value 1 | S. cerevisiae deletion strains, locus YLR342W, strain FKS1 (second series), stronger effect = lower value 0.994 | S. cerevisiae deletion strains, locus YLR371W, strain rom2, stronger effect = lower value 1.03 | S. cerevisiae deletion strains, locus YLR418C, strain cdc73, stronger effect = lower value 1.08 | S. cerevisiae deletion strains, locus YML016C, strain PPZ1, stronger effect = lower value 1.01 | S. cerevisiae deletion strains, locus YML032C, strain rad52, stronger effect = lower value 1.04 | S. cerevisiae deletion strains, locus YML124C, strain tub3, stronger effect = lower value 1.03 | S. cerevisiae deletion strains, locus YMR078C, strain ctf18, stronger effect = lower value 1.03 | S. cerevisiae deletion strains, locus YMR223W, strain ubp8, stronger effect = lower value 1.02 | S. cerevisiae deletion strains, locus YMR263W, strain SAP30, stronger effect = lower value 1.01 | S. cerevisiae deletion strains, locus YMR307W, strain GAS1, stronger effect = lower value 1.02 | S. cerevisiae deletion strains, locus YNL067W, strain RPL9B, stronger effect = lower value 1.01 | S. cerevisiae deletion strains, locus YNL128W, strain TEP1, stronger effect = lower value 1.02 and 0.979 | S. cerevisiae deletion strains, locus YNL153C, strain GIM3, stronger effect = lower value 1.01 | S. cerevisiae deletion strains, locus YNL175C, strain NOP13, stronger effect = lower value 0.995 | S. cerevisiae deletion strains, locus YNL183C, strain NPR1, stronger effect = lower value 0.918 | S. cerevisiae deletion strains, locus YNL197C, strain WHI3, stronger effect = lower value 0.975 | S. cerevisiae deletion strains, locus YNL224C, strain SQS1, stronger effect = lower value 1.02 | S. cerevisiae deletion strains, locus YNL233W, strain BNI4, stronger effect = lower value 1 | S. cerevisiae deletion strains, locus YNL250W, strain rad50, stronger effect = lower value 1.03 | S. cerevisiae deletion strains, locus YNL271C, strain bni1, stronger effect = lower value 1.03 | S. cerevisiae deletion strains, locus YNL298W, strain CLA4, stronger effect = lower value 1.05 | S. cerevisiae deletion strains, locus YNL307C, strain MCK1, stronger effect = lower value 1.03 | S. cerevisiae deletion strains, locus YNL322C, strain KRE1, stronger effect = lower value 1.01 and 0.99 | S. cerevisiae deletion strains, locus YNR052C, strain pop2, stronger effect = lower value 1.02 | S. cerevisiae deletion strains, locus YOL006C, strain TOP1, stronger effect = lower value 1.03 | S. cerevisiae deletion strains, locus YOL012C, strain htz1 1.29 | S. cerevisiae deletion strains, locus YOL147C, strain pex11, stronger effect = lower value 1.04 | S. cerevisiae deletion strains, locus YOR061W, strain CKA2, stronger effect = lower value 1.01 | S. cerevisiae deletion strains, locus YOR069W, strain VPS5, stronger effect = lower value 1 | S. cerevisiae deletion strains, locus YOR083W, strain WHI5 (second series), stronger effect = lower value 0.99 | S. cerevisiae deletion strains, locus YOR136W, strain idh2, stronger effect = lower value 1.02 | S. cerevisiae deletion strains, locus YOR144C, strain elg1, stronger effect = lower value 1.03 | S. cerevisiae deletion strains, locus YOR184W, strain ser1, stronger effect = lower value 1.03 | S. cerevisiae deletion strains, locus YOR231W, strain MKK1, stronger effect = lower value 1 | S. cerevisiae deletion strains, locus YOR316C, strain cot1, stronger effect = lower value 1.03 | S. cerevisiae deletion strains, locus YPL055C, strain LGE1, stronger effect = lower value 1.03 | S. cerevisiae deletion strains, locus YPL241C, strain CIN2, stronger effect = lower value 0.999 | S. cerevisiae deletion strains, locus YPL256C, strain CLN2, stronger effect = lower value 0.985 | S. cerevisiae deletion strains, locus YPR119W, strain clb2, stronger effect = lower value 1.02 | S. cerevisiae deletion strains, locus YPR141C, strain kar3, stronger effect = lower value 1.02 | S. cerevisiae deletion strains, locus YPR163C, strain tif3, stronger effect = lower value 1.04 | S. cerevisiae deletion strains, locus YPR167C, strain met16, stronger effect = lower value 1.02 | S. cerevisiae deletion strains, strain wtn01, stronger effect = lower value 1.03 | S. cerevisiae strains, strain wild type, stronger effect = lower value 1.01
